Compound activity: PubChem, several laboratories
Shown are actives, neighbours in structure and some others; about 6.6% of the full set was active somewhere.
Gli-Sufu antag: blocks Gli-Sufu signaling in a luciferase reporter; Sufu-KO-LIGHT fibroblasts, Gli luciferase reporter luminescence; AID 588413; inhibition, % at 5 µM; hit rate 0.74% among 340,000;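 active means inhibition above about 55%, limit read from the data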
Beta cell apopt: beta cell apoptosis inhibition. INS-1E cytokine-induced death, ATP luminescence, 48 h; percent of positive-control rescue, neutral wells zero. protection from apoptosis, % (test concentration not listed). hit rate 0.8% among 300,000. AID 435005;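 active means Every replicate reaches about 75%, or at least half do and their mean reaches it too, limit read from the data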;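 further: higher means more ATP so stronger rescue from cytokine killing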
Mdm2 MdmX PPI: inhibitors of human Mdm2/MdmX interaction; inhibition, % at 8 µM; hit rate 3% among 330,000; SaOS-2 split-luciferase Mdm2/MdmX complementation, luminescence; O15151+Q00987; AID 485346;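 active means inhibition of at least 50% at 8 µM in the primary screen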
GRIN3A LBD mod: modulates the human NR3A ligand-binding domain | NR3A LBD differential scanning fluorimetry, Tm shift; 0% = protein alone, 100% = glycine-bound protein | Tm shift relative to glycine control, % at 25 µM | hit rate 2.5% among 340,000;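 active means melting temperature shift of at least 10% of the positive control shift, at one fixed dose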
MPTP block: blocks calcium-induced mitochondrial swelling; isolated mouse mitochondria, Ca2+ swelling absorbance, 30 min; AID 602449; inhibition, % at 10 µM; hit rate 1.4% among 360,000;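 active means inhibition of 50% or more, scaled per plate between neutral and stimulator controls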
CSC inhib: cancer stem cell inhibition | cancer stem cell-like cells viability, luminescence | inhibition, % at 7.5 µM | hit rate 1.1% among 300,000 | AID 2717; in the data active means inhibition above about 75%; tested in HMLE shEcad cells
A number is an active result.

`Cc1cc(C)cc(NC(=O)Cn2nnc(C(=O)NCc3ccc(F)cc3)c2N)c1` gave Gli-Sufu antag inactive, Mdm2 MdmX PPI inactive, GRIN3A LBD mod 34, MPTP block inactive and CSC inhib inactive.
`CCn1c(SCC(=O)Nc2ccc(NC(=O)c3cccs3)cc2)nnc1-c1cccnc1` gave Gli-Sufu antag inactive, Beta cell apopt inactive, Mdm2 MdmX PPI inactive, GRIN3A LBD mod 21.3, MPTP block inactive and CSC inhib inactive.
`CCCCOc1ccc(CSc2nnc(C)n2N)cc1[N+](=O)[O-]` gave Gli-Sufu antag inactive, Beta cell apopt inactive, Mdm2 MdmX PPI inactive, GRIN3A LBD mod inactive, MPTP block inactive and CSC inhib inactive.
Screening Cc1ccc(NS(=O)(=O)c2cc3c4c(cccc4c2)C(=O)NC3=O)cc1C returned Gli-Sufu antag inactive, Beta cell apopt inactive, Mdm2 MdmX PPI inactive, GRIN3A LBD mod inactive, MPTP block inactive and CSC inhib 79.
Screening C[C@@H](CSc1ccc(Br)cc1)CN1CC[C@H](NC(=O)OCc2ccccc2)CCC1=O returned Gli-Sufu antag inactive, Beta cell apopt inactive, Mdm2 MdmX PPI inactive, GRIN3A LBD mod inactive, MPTP block inactive and CSC inhib 91.4.
`COCCCn1c(=O)/c(=C\c2ccc(OC(F)F)c(OC)c2)s/c1=C(/C#N)C(=O)NCCOC` gave Gli-Sufu antag inactive, Beta cell apopt inactive, Mdm2 MdmX PPI inactive, GRIN3A LBD mod inactive, MPTP block inactive and CSC inhib inactive.
CCOC(=O)N1CCN(C(=O)C[C@@H]2C[C@@]3(C(=O)OCC)CCCC=C3N(Cc3ccc(Cl)cc3Cl)C2=O)CC1 was read as MPTP block inactive.
O=C(C[C@H]1C[C@H](C(=O)N2CCOCC2)[C@@]2(CCC3CCCC3)c3[nH]c4ccc(Cl)cc4c3CCN2C1=O)NCCCn1ccnc1 was read as Gli-Sufu antag inactive, Mdm2 MdmX PPI inactive, GRIN3A LBD mod inactive and MPTP block inactive.
`O=C(CSc1ccc(-c2ccc(Cl)cc2)nn1)Nc1ccc2c(c1)OCCO2` gave Gli-Sufu antag inactive, Beta cell apopt inactive, Mdm2 MdmX PPI inactive, GRIN3A LBD mod 11.5, MPTP block inactive and CSC inhib inactive.
For CCOC(=O)c1sc(=NC(=O)c2ccc(C)cc2)n(C)c1C the results were Gli-Sufu antag inactive, Beta cell apopt inactive, Mdm2 MdmX PPI inactive, GRIN3A LBD mod inactive, MPTP block inactive and CSC inhib inactive.
Screening Cc1ccc(C)c(N2CCN(C(=O)CCc3nc(-c4cccc(F)c4)no3)CC2)c1 returned Gli-Sufu antag inactive, Mdm2 MdmX PPI inactive, GRIN3A LBD mod 20 and MPTP block inactive.
`Cc1nn(-c2ccccc2)cc1/C=N/NC(=O)c1cccs1` gave Gli-Sufu antag inactive, Beta cell apopt inactive, Mdm2 MdmX PPI inactive, GRIN3A LBD mod 20, MPTP block inactive and CSC inhib inactive.
Screening CCN1C(=O)C(CC(=O)Nc2ccc(F)cc2)N(Cc2cccs2)C1=S (stereo unspecified) returned Gli-Sufu antag inactive, Beta cell apopt inactive, Mdm2 MdmX PPI inactive, GRIN3A LBD mod 13, MPTP block inactive and CSC inhib inactive.
For CC(OC(=O)c1ccc(NS(=O)(=O)c2ccc3[nH]c(=O)[nH]c3c2)cc1)C(=O)Nc1ccc(Cl)cc1 (stereo unspecified) the results were Gli-Sufu antag inactive, Beta cell apopt inactive, Mdm2 MdmX PPI inactive, GRIN3A LBD mod 15.1, MPTP block inactive and CSC inhib inactive.
For Cc1ccc(-c2cc(-c3cccc(F)c3)n[nH]2)c(O)c1 the results were Gli-Sufu antag inactive, Beta cell apopt inactive, Mdm2 MdmX PPI inactive, GRIN3A LBD mod 17.1, MPTP block inactive and CSC inhib inactive.
`CCC(CC)c1nn2c(N)c(/C=C3\C=Nc4ccccc43)c(=O)nc2s1` gave Gli-Sufu antag inactive, Beta cell apopt inactive, Mdm2 MdmX PPI inactive, GRIN3A LBD mod 11, MPTP block inactive and CSC inhib inactive.
Screening Cc1c(C(=O)N/N=C/c2ccc(O)c(Br)c2)sc(N)c1C#N returned Gli-Sufu antag inactive, Beta cell apopt inactive, GRIN3A LBD mod 14, MPTP block inactive and CSC inhib inactive.
`O=C1CSc2ccc(S(=O)(=O)N3CCN(c4ccccc4F)CC3)cc2N1` gave Gli-Sufu antag inactive, Beta cell apopt inactive, Mdm2 MdmX PPI inactive, GRIN3A LBD mod inactive, MPTP block inactive and CSC inhib inactive.
Screening O=C(Cn1c(NCCCO)nc2ccccc21)c1ccc(Cl)cc1Cl returned Gli-Sufu antag inactive, Beta cell apopt inactive, Mdm2 MdmX PPI inactive, GRIN3A LBD mod inactive, MPTP block inactive and CSC inhib inactive.
Screening CCSc1nnc(NC(=O)c2cccc(S(=O)(=O)N(C)c3ccccc3)c2)s1 returned Gli-Sufu antag inactive, Beta cell apopt inactive, Mdm2 MdmX PPI inactive, GRIN3A LBD mod inactive, MPTP block inactive and CSC inhib inactive.
For O=C(NNC(=O)c1cnccn1)c1ccc(Cl)c(Cl)c1 the results were Gli-Sufu antag inactive, Beta cell apopt inactive, Mdm2 MdmX PPI inactive, GRIN3A LBD mod inactive, MPTP block inactive and CSC inhib inactive.
O=C(NC(=S)Nc1ccc(F)c([N+](=O)[O-])c1)c1ccccc1F was read as Gli-Sufu antag inactive, Beta cell apopt inactive, Mdm2 MdmX PPI inactive, GRIN3A LBD mod inactive, MPTP block inactive and CSC inhib inactive.
